Test results: PubChem BioAssay; in the data active = activity above about 50%; inactive = the rest

Columns and labels:
[1] = target: Tumor necrosis factor receptor superfamily member 10B (Homo sapiens) (UniProt O14763); assay: caspase-8 TRAIL sensitization, hit retest, confirmation, cell-based, NB7+caspase-8, with/without TRAIL, luminescence panel (AID 651596); details: NB7 neuroblastoma + caspase-8, TRAIL sensitization, luminescence viability, with TRAIL, mean of runs, at 10 µM, stronger effect = higher value
Tumor necrosis factor receptor superfamily member 10B (Homo sapiens), sequence (O14763 whole entry, looked up): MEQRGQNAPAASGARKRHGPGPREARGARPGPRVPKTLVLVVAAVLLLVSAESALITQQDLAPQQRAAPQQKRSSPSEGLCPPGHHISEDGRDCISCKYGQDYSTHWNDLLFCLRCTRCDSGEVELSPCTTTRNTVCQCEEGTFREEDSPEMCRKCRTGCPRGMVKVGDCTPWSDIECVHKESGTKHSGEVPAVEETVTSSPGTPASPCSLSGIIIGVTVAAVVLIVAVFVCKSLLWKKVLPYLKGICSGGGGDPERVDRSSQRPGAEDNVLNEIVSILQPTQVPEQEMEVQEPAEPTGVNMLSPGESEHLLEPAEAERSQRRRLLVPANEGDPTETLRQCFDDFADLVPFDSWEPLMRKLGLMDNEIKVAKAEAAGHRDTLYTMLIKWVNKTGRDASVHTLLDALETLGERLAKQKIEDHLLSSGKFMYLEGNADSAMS

[2] = as above; details: NB7 neuroblastoma + caspase-8, without TRAIL, luminescence viability, without TRAIL, mean of runs, at 10 µM

Row | SMILES | activity [1] | activity [2]
1 | OCC1OC(n2cnc3c(=S)nc[nH]c32)CC1O (stereo unspecified) | 31.4% | 35.7%
2 | CCN1CCN(CCCNC(=O)c2ccc3c(c2)NC(=O)/C(=C\c2cccc(C)c2)S3)CC1 | 41.4% | 89.2%
3 | COc1ccc(C(=O)Nc2ccccc2C(=O)N/N=C/c2cccc3ccccc23)cc1 | 98.8% | 95.8%
4 | CC(=O)c1c(C)[nH]c(C(=O)Nc2nc(C)cs2)c1C | 80.2% | 82.6%
5 | CCc1ccc(-c2ccc(SCC(=O)NCC3CCCO3)nn2)cc1 (stereo unspecified) | 52.9% | 62.2%
6 | CCOc1ccc(C(=O)Nc2ccc3c(c2)OCCO3)cc1 | 70.5% | 61.4%
7 | O=C(Nc1ccc(O)cc1)c1ccc2c(c1)C(=O)N(Cc1ccccc1)C2=O | 60.9% | 19.7%
8 | CCCCCCCCCCCCCCCC[N+](C)(C)Cc1ccc(F)cc1 | 80.7% | 74.2%
9 | CCOc1ccc2nc(NC(=O)CN3CCC(n4nnc5cc(C(F)(F)F)ccc54)CC3)sc2c1 | 69% | 66.9%
10 | CN(NC(=O)c1ccc(Cl)cc1)c1nc(-c2ccccc2)nnc1C(F)(F)F | 61.9% | 57.8%
11 | CC(C)c1nnc(NC(=O)c2nc(S(=O)(=O)Cc3ccc(F)cc3)ncc2Cl)s1 | 72.9% | 41.8%
12 | CCCc1cc2c(=O)c(-c3ccc4c(c3)OCCO4)coc2cc1OC(=O)c1ccco1 | 65.5% | 66.4%
13 | CCCCC(=O)Nc1cc(C)c2c(=O)oc3ccccc3c2n1 | 62.4% | 56.6%
14 | COc1cccc(/C=C2\Oc3ccc(O)cc3C2=O)c1O | 66.8% | 56.4%
15 | O=C(CCl)N(CCc1ccccc1)CCc1ccccc1 | 99.4% | 98.2%
16 | Cc1nn(-c2ccccc2)c(Cl)c1CN(C(=O)CCl)c1cccc2ccccc12 | 98.8% | 99.7%
17 | CC(/C=N/NC(=O)c1n[nH]c2c1CCC2)=C\c1ccccc1 | 48.1% | 68.9%
18 | Cc1nc2cc(Nc3nnc(-c4ccccc4)c4ccccc34)ccc2n1C | 87.9% | 83.9%
19 | COc1ccc(C2C(O)C(c3c[nH]c4ccccc34)=NN2C(=O)CCl)cc1 (stereo unspecified) | 99.2% | 99.2%
20 | COC(=O)c1ccc2c(c1)C(C)(C)C(/C=C/c1ccc(OC)c(OC)c1OC)=[N+]2C | 73.8% | 68.9%
21 | COc1ccc2nc(NN=C(C)c3ccccn3)cc(C)c2c1 | 74% | 80.1%
22 | Cc1ccc(C(=O)c2no[n+]([O-])c2C(=O)c2ccc(C)cc2)cc1 | 98% | 92%

Row | SMILES | activity [1] | activity [2]
23 | COc1ccc(C(C(=O)NC2CCCCC2)N(C(=O)CCl)c2ccc(Cl)cc2)cc1 (stereo unspecified) | 98.4% | 98.9%
24 | CCc1ccc(NC(=O)c2nc(S(=O)(=O)Cc3ccccc3)ncc2Cl)cc1 | 51.2% | 86.6%
25 | CCc1ccc(/C=N/Nc2ncnc3nc[nH]c23)cc1 | 47.1% | 41.7%
26 | OCC1OC(n2ccc3c2ncn2ncnc32)C(O)C1O (stereo unspecified) | 93.8% | 95.3%
27 | Fc1ccc(-c2nc(-c3cnccn3)no2)c(Cl)c1 | 59.1% | 58.1%
28 | Cc1ccc(-n2[nH]c(C)c(C=Nc3ccc4[nH]c(=O)[nH]c4c3)c2=O)cc1C | 51.4% | 41.5%
29 | CC(c1ccco1)N(C(=O)COc1ccc(Cl)cc1Cl)c1ccccn1 (stereo unspecified) | -4.47% | 10.2%
30 | COc1cccc(C(=O)Cn2c(=N)n(C)c3ccccc32)c1 | 65.8% | 66.2%
31 | Cc1cccc(/C(N)=N/OC(=O)c2ccc(Cl)cc2Cl)c1 | 97.3% | 91.8%
32 | CC(C)c1nnc(NC(=O)c2c(O)c3cccc4c3n(c2=O)CCC4)s1 | 43.6% | 36.5%
33 | CC(=O)Oc1ccc(/C=N\NC(=O)c2cc3c(ccc4ccccc43)o2)cc1 | 64.6% | 67.7%
34 | Cc1ccn(-c2ccc(NC(=O)c3cccs3)cc2)n1 | 59.7% | 65.7%
35 | CCOc1ccc(Nc2nc(N)nc(CCl)n2)cc1 | 99.5% | 99.3%
36 | COc1ccc(-c2nc3ccccc3c(=O)[nH]2)cc1 | 73.8% | 77.5%
37 | CC(=O)Oc1ccc(/C=C/c2nc3ccccc3c(=O)o2)cc1 | 80.2% | 75.2%
38 | CCOc1cccc(C(=O)Nc2ccc3[nH]ncc3c2)c1 | 61% | 67%
39 | Cc1ccc(Cn2ccsc2=NC(=O)CCl)cc1 | 99.2% | 99%
40 | Clc1ccc(-n2ncc3c(N4CCCCCC4)ncnc32)cc1 | 78% | 74.8%
41 | Cn1c(-c2ccc(Br)o2)nc2ccccc21 | 57.9% | 61.8%
42 | O=C(Nc1ccc2c(c1)OCCO2)c1ccc2nccnc2c1 | 53.5% | 50.4%
43 | Cc1cc(NC(=O)c2ccc(S(=O)(=O)N3CCCC3)cc2)nc2c1c(=O)oc1ccccc12 | 69.5% | 58.2%
